Assay outcomes: PubChem, National Center for Advancing Translational Sciences (NCATS)
AMA1 RON2 block – disrupts binding of P. falciparum AMA1 to RON2; AID 720542; Potency, µM (top dose mostly 58.2 µM), hits mostly inhibitors; AlphaScreen AMA1-biotinylated RON2 peptide binding; 360,000 compounds, 0.2% hits; further: nearly all actives have a fitted effect of over 45% in size
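AMA1 (3D7) with his tag at 25 nM final met compounds first, then biotinylated RON2 peptide at 25 nM; detection used donor plus acceptor beads, 10 µg/mL apiece, read by AlphaScreen after 30 min at room temperature.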
Sm TGR inh – S. mansoni TGR enzyme inhibition; Q962Y6; purified TGR, DTNB reduction, TNB absorbance 405 nm; Potency, µM (series often up to 114 µM), usual class: inhibitors; 360,000 compounds, 3% hits; AID 485364; further: nearly all actives have a fitted effect of over 60% in size
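TGR 20 nM + NADPH 100 uM (dispensed conc.), cpd preinc 15 min RT; start with NADPH (500 uM addition) then DTNB (15 mM addition). Kinetic TNB absorbance, 405 nm filter. Four-parameter Hill fit across titration.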
AmpC no deterg – AmpC beta-lactamase inhibition without detergent | Potency, µM (series often up to 57.1 µM), hits mostly inhibitors | 330,000 compounds, 0.52% hits | AmpC nitrocefin hydrolysis, absorbance 480 nm, 0.0001% Triton; further: nearly all actives have a fitted effect of over 20% in size
Target sequence (P00811 whole entry, looked up): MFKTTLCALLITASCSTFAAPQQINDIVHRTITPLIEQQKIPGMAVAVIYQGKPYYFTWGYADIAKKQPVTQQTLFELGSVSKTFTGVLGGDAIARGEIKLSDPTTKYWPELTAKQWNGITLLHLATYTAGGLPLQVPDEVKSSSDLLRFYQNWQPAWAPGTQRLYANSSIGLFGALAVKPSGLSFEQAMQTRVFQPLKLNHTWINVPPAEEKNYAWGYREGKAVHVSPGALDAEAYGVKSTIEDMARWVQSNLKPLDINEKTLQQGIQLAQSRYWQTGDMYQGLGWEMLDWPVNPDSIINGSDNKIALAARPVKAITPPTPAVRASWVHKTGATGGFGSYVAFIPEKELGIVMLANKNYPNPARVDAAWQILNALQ
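20 mM phosphate pH 7.0 + 0.01% (detergent screen) or 0.0001% Triton X-100; 5.3 nM AmpC reagent; cpd preinc 15 min RT; nitrocefin (800 uM stock) to start; A480 q20 s × 4 min; Activity was normalised to no-enzyme and no-compound control wells.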
AmpC inh detg – AmpC beta-lactamase inhibition with detergent present; AID 485294; Potency, µM (titrated, usually from 114 µM), usual class: inhibitors; P00811; 370,000 compounds, 0.041% hits; AmpC hydrolysis of nitrocefin, absorbance 480 nm, 0.01% Triton; further: nearly all actives have a fitted effect of over 25% in size
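20 mM phosphate pH 7.0 + 0.01% (detergent screen) or 0.0001% Triton X-100; 5.3 nM AmpC reagent; cpd preinc 15 min RT; nitrocefin (800 uM stock) to start; A480 q20 s × 4 min; Activity was normalised to no-enzyme and no-compound control wells.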
FMDV inh – antivirals against foot and mouth disease virus | FMDV antiviral cell-based qHTS | Potency, µM (doses to about 57.9 µM), actives largely listed as inhibitors | 410,000 compounds, 1.2% hits; calls by dose curve; tested in HEK293T cells; further: read-out not given here; nearly all actives have a fitted effect of over 45% in size
Each line names hits and unclear results; the compound was inactive in the other large screens. Hits are enriched below; roughly 4.1% of the tested compounds scored in any of these assays. Unless noted, the call rests on the fitted dose curve; in most records, active means well fitted curve in the direction sought with a large enough effect; inconclusive means small, poorly fitted or top-dose-only effect, or another doubt; inactive means no such curve, though single readings can be large; an effect the other way counts as inactive or inconclusive.

O=C(NCCN1Cc2ccccc2OC(c2ccsc2)C1)c1ccc2[nH]ccc2c1 (stereo not drawn)	none (no result: AMA1 RON2 block, Sm TGR inh, AmpC no deterg, AmpC inh detg)
O=C(NC1CCCCCC1)C1c2ccccc2C(=O)N1Cc1ccccc1Cl (stereo not drawn)	none (no result: AMA1 RON2 block, AmpC no deterg)
Cc1[nH]c2ccccc2c(=O)c1C(=O)/C=C/c1ccccc1	Sm TGR inh 31.6µM, FMDV inh 12.6µM
O=C(O)/C=C/C(=O)Nc1ccccc1C(=O)Nc1ccccc1	Sm TGR inh 35µM
COc1ccc(OC)c(CCNC(=O)C(C)n2nc(C)c3c(C)n(-c4ccc(C)cc4)nc3c2=O)c1 (stereo not drawn)	FMDV inh 3.5µM
CCN(C(=O)c1coc(=O)c(Br)c1)c1ccc2c(c1)OCO2	Sm TGR inh 44.7µM
COc1ccc(CNC(=O)c2noc(C(C)C)c2[N+](=O)[O-])cc1	none
COc1ccc(-c2cccc3c2OC(CNC(=O)c2ccccc2-n2cccn2)C3)nn1 (stereo not drawn)	none (no result: AMA1 RON2 block, Sm TGR inh, AmpC no deterg, AmpC inh detg)
CNc1ccccc1C(=O)N1CCc2c([nH]c3ccccc23)C1=O	none (no result: AMA1 RON2 block, Sm TGR inh, AmpC no deterg, AmpC inh detg)
Cc1cc(-c2csc(N)n2)c(C)n1CCc1ccccc1	AmpC inh detg inconclusive, FMDV inh 11µM
Cn1nnnc1SCC(=O)NCC(=O)c1ccccc1	Sm TGR inh 20µM
COc1cc(O)c(C(CCN2CCN(c3ccccc3)CC2)c2ccc3c(c2)OCO3)c(OC)c1 (stereo not drawn)	AMA1 RON2 block 15.8µM
Cc1ccc(OCC(=O)N/N=C/c2ccco2)cc1	AmpC inh detg inconclusive (no result: FMDV inh)
Cc1ccc2c(c1)-c1cc(C)nn1C(c1cc(Br)ccc1O)N2 (stereo not drawn)	none (no result: AMA1 RON2 block, AmpC no deterg)
CCOc1cc(/C=C\[N+](=O)[O-])ccc1OCC(=O)Nc1ccccc1C	FMDV inh 25.1µM
Cc1ccc(C)c(N2CCN(C(=O)CCCOc3cc(=O)n(C)c4ccccc34)CC2)c1	FMDV inh 25µM
CC(C)c1noc(-c2ccccc2OCC(=O)Nc2cccc([N+](=O)[O-])c2)n1	none (no result: AMA1 RON2 block, AmpC no deterg)
CCN1C/C(=C/c2ccc(N3CCOCC3)cc2)C(=O)/C(=C/c2ccc(N3CCOCC3)cc2)C1	FMDV inh 28.2µM
O=C(CSc1nc2cccnc2n1Cc1ccccc1)N1CCCC1	none
C=CC(=O)N1C/C(=C/c2ccccc2)C(=O)/C(=C\c2ccccc2)C1	FMDV inh 7.9µM (no result: Sm TGR inh, AmpC no deterg, AmpC inh detg)
c1ccc2c(c1)CC(CN1CCNCC1)O2 (stereo not drawn)	Sm TGR inh 14.1µM, AmpC inh detg inconclusive
CCN(C(=O)CSc1nnc(-c2cc(OC)c(OC)c(OC)c2)o1)c1ccccc1	Sm TGR inh 20µM (no result: AMA1 RON2 block, AmpC no deterg)
Cc1ccccc1CN1CCCN(CC(=O)Nc2c(C)cccc2C)S1(=O)=O	none (no result: AMA1 RON2 block, AmpC no deterg)
O=C(O)c1ccc2c(c1)C(=O)N(c1ccc(Cl)cn1)C2=O	AmpC no deterg 0.63µM, AmpC inh detg inconclusive
COc1cccc(N2CCN(C(=O)c3ccc4c(=O)n(CCc5ccccc5)c(=O)[nH]c4c3)CC2)c1	FMDV inh 20µM (no result: AMA1 RON2 block, AmpC no deterg)
CCOc1ccc(CNC(=O)CSc2nnc(C)c3c(C)n(-c4ccc(Cl)cc4)nc23)cc1	FMDV inh inconclusive (no result: AMA1 RON2 block, AmpC no deterg)
COc1ccc(C2=C(C)C(=O)N(Cc3ccc(C(=O)NC(C)c4ccccc4)cc3)S2(=O)=O)cc1 (stereo not drawn)	none (no result: AMA1 RON2 block, AmpC no deterg)
CCN1c2ccccc2-c2nc(SCC(=O)Nc3ccc(C)c(Cl)c3)ncc2S1(=O)=O	none (no result: AMA1 RON2 block, AmpC no deterg)
C#CCOCCOCCOCCNc1nc(N2CCN(C(=O)[C@H](CCC(=O)O)n3cc(C(N)Cc4ccc(O)cc4)nn3)CC2)nc(N2CCN(C(=O)[C@H](CCC(=O)O)n3cc(C(N)CC(C)C)nn3)CC2)n1 (stereo partly drawn)	Sm TGR inh 35µM
Cc1cnc(C(=O)Nc2ccccc2F)cn1	none
Cc1ccc(NC(=O)c2ccc(N3CCOCC3)c([N+](=O)[O-])c2)cc1S(=O)(=O)N1CCOCC1	FMDV inh 13µM
COc1ccc(-c2nc(S(=O)(=O)c3ccc(C)cc3)c(NCc3ccccc3)o2)cc1	Sm TGR inh 12.6µM (no result: AMA1 RON2 block, AmpC no deterg)
CCc1cc(SC#N)cc(CC)c1NC(=O)CCl	Sm TGR inh inconclusive, FMDV inh 25µM
CS(=O)(=O)c1ccc(C(=O)NCCN2C(=O)S/C(=C\c3cccnc3)C2=O)cc1[N+](=O)[O-]	Sm TGR inh 8.9µM, FMDV inh 28µM
O=c1[nH]c2ccc(Br)cc2c(-c2ccccc2)c1CN1CCOCC1	Sm TGR inh 35.5µM, AmpC inh detg inconclusive
CS(=O)(=O)c1nc2ccccc2n1Cc1ccccc1	none
O=C(NCC1CCC2(CCN(Cc3ccc4ncccc4c3)CC2)O1)C1CCCO1 (stereo not drawn)	none (no result: AMA1 RON2 block, Sm TGR inh, AmpC no deterg, AmpC inh detg)
COc1ccc(C(C[N+](=O)[O-])c2c(-c3ccccc3)cc3ccccn23)c(OC)c1 (stereo not drawn)	Sm TGR inh 56.2µM
COc1ccc(CN(C(=O)c2ccco2)c2ccc(Br)cc2)cc1OC	FMDV inh inconclusive
Cc1ccc(CN2CCNC(=O)C2CC(=O)N(C)C2CCOCC2)cc1 (stereo not drawn)	Sm TGR inh 44.7µM
CCN1CCOC(CC(=O)Nc2cccc([N+](=O)[O-])c2)C1=O (stereo not drawn)	Sm TGR inh 11µM
NCCSC1CC(=O)N(c2ccc(F)cc2)C1=O (stereo not drawn)	Sm TGR inh inconclusive
CC(=O)Nc1ccc(NC(=O)COC(=O)/C(=C/c2ccccc2)n2nnnc2C)cc1	FMDV inh 20µM
CC(C)C(O)c1ccc2c(c1)CN(C(=O)c1ccccc1-n1cccn1)CCO2 (stereo not drawn)	none (no result: AMA1 RON2 block, Sm TGR inh, AmpC no deterg, AmpC inh detg)
